Five sequences from paper PMC8384837, “Expanding the binding specificity for RNA recognition by a PUF domain” can be followed below.

The target of one test is PUM1 PUF domain R4-DYS (Homo sapiens, UniProt Q14671 828-1176, N971D;H972Y;Q975S). Briefly: yeast three-hybrid, YBZ-1, SC-Leu-His + 0.5 mM 3-AT, 4 days. As to conditions: tags: N-Gal4 AD-HA kept; label: inside an RPR1-promoter hybrid RNA with tandem MS2 sites; ssRNA. Put shortly: (§1)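 The interaction score is the log change in how often each variant appears, from input to selection. Frequencies came from PCR-amplified, Illumina-sequenced repeat regions of Pumilio-1 PUF domain libraries grown in strain YBZ-1 (LexA–MS2 coat fusion, HIS3 reporter) alongside matching RNA elements. Input plates were SC-Leu and selection plates were SC-Leu-His + 0.5 mM 3-AT, each for four days, and the log2 calculation used a pseudocount of 1 where a variant was absent.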
As to “GGCUAGAACUAGUGGAUCCCCCGGCGCCCGGCGGCUCGAGCCCGGGUAAGUGUACAUAGUCUGCAUGCCGCCGGGCGCCAUGCCUGCAGGUCGACUCUAGAAAACAUG”, the binding signal was 5.76 log2 enrichment (interaction score).

In the case of “GGCUAGAACUAGUGGAUCCCCCGGCGCCCGGCGGCUCGAGCCCGGGUAAGUGUAUAUAGUCUGCAUGCCGCCGGGCGCCAUGCCUGCAGGUCGACUCUAGAAAACAUG”, the binding signal was 7.01 log2 enrichment (interaction score).

Take “GGCUAGAACUAGUGGAUCCCCCGGCGCCCGGCGGCUCGAGCCCGGGUAAGUGUAAAUAGUCUGCAUGCCGCCGGGCGCCAUGCCUGCAGGUCGACUCUAGAAAACAUG”: the binding signal is 4.45 log2 enrichment (interaction score).

Another test deals with PUM1 PUF domain R3-LWL (Homo sapiens, UniProt Q14671 828-1176, C935L;R936W;Q939L). The description is as above. As to conditions: tags: N-Gal4 AD-HA kept; label: inside an RPR1-promoter hybrid RNA with tandem MS2 sites; ssRNA. Put shortly:
as §1
For “GGCUAGAACUAGUGGAUCCCCCGGCGCCCGGCGGCUCGAGCCCGGGUAAGUGUAAAUAGUCUGCAUGCCGCCGGGCGCCAUGCCUGCAGGUCGACUCUAGAAAACAUG”, the binding signal was 2.69 log2 enrichment (interaction score).

On to “GGCUAGAACUAGUGGAUCCCCCGGCGCCCGGCGGCUCGAGCCCGGGUAAGUGUAAUUAGUCUGCAUGCCGCCGGGCGCCAUGCCUGCAGGUCGACUCUAGAAAACAUG”, for which the binding signal was 4.13 log2 enrichment (interaction score).

Take “GGCUAGAACUAGUGGAUCCCCCGGCGCCCGGCGGCUCGAGCCCGGGUAAGUGUAAGUAGUCUGCAUGCCGCCGGGCGCCAUGCCUGCAGGUCGACUCUAGAAAACAUG”: the binding signal was 4.64 log2 enrichment (interaction score).
